Giardia kill = Small Molecules that selectively kill Giardia lamblia: qHTS | AID 540267, 2011 | Giardia lamblia trophozoite viability | 340,000 compounds, 0.15% hits | activity change, % at 7.66 µM, hits read low; in the data active means activity change below about -80%; inconclusive means between about -30% and that limit;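 further: parasites exposed to compound for two days anaerobically before the ATP read; on the % scale 0 is the no-effect control and ±100 the full control effect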
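Giardia trophozoites, 100 cells per well, were exposed to compounds for 48 hrs at 37 deg C under anaerobic conditions; viability was then read as ATP content by bioluminescence after 15-30 min at room temperature.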
IL-2 act = qHTS of IL-2 Activators; IL-2 activation reporter assay, cell-based qHTS; stimulated with anti-CD3/CD4/CD28 beads; in transgenic mouse T cells; activation, % (series mostly up to about 46 µM); 360,000 compounds, 0.065% hits; AID 652025, 2013; in the data active means activation above about 50%; inconclusive means mostly about 30% to 49%; further: 0% is about no effect
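Using fluorescent plate cytometry, EGFP and DsRed are detected in transgenic mouse T cells stimulated 18 h at 37 degrees C with antibody-coated beads after 60 min compound pretreatment.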
BRCA1 expr act = qHTS Assay to Identify Small Molecule Activators of BRCA1 Expression | AID 624202, 2012 | Potency, µM (top dose mostly 46.1 µM), inactives show top-dose activation, usual class: activators | 380,000 compounds, 1.1% hits | MCF7-BRCA1-FFLuc reporter, luminescence, 48 h; response scale: scaled: vehicle 0%, 10 µM genistein 100%; further: potency means the concentration at half of the fitted maximal effect; nearly all actives have a fitted effect of over 80% in size
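Reporter cells (MCF7, BRCA1 promoter-firefly luciferase) received library compounds across a concentration series for 48 h. End-point luminescence was measured and concentration-effect curves derived after normalization.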
TrxR1 substrate = qHTS Assay for Substrates of Mammalian Selenoprotein Thioredoxin Reductase 1 (TrxR1): qHTS; Thioredoxin reductase 1, cytoplasmic (Rattus norvegicus), O89049; purified TrxR1 substrate turnover, NADPH consumption readout; Potency, µM (doses to about 114 µM), for inactives: at the highest dose activity change, negative = substrate turnover; 390,000 compounds, 0.01% hits; AID 588456, 2011; further: potency means the concentration at half of the fitted maximal effect; on the % scale 0 is the no-effect control and ±100 the full control effect; nearly all actives have a fitted effect of over 50% in size
Target sequence (O89049 whole entry, looked up): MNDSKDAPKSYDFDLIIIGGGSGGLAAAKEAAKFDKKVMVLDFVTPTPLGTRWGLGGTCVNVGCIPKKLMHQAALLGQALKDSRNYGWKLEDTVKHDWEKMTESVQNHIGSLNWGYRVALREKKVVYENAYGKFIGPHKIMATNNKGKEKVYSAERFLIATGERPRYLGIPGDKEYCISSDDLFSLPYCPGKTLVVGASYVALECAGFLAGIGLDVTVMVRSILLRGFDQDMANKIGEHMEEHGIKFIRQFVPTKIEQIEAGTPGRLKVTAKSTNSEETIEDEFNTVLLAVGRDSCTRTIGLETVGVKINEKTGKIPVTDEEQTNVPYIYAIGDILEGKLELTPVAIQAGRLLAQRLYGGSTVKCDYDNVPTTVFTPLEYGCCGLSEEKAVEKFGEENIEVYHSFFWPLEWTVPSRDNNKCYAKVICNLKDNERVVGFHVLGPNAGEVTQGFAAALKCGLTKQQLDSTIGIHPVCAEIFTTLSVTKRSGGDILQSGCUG
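Rat TrxR1, dispensed at 90 nM, was prereduced with 400 uM NADPH (final) for 5 min at ~22 deg C, then incubated with compound 15 min before 400 uM selenite. A first-read NADPH fluorescence drop versus no-compound background flagged substrates.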
TrxR1 inh = qHTS Assay for Inhibitors of Mammalian Selenoprotein Thioredoxin Reductase 1 (TrxR1): qHTS; Thioredoxin reductase 1, cytoplasmic (Rattus norvegicus), O89049; recombinant rTrxR1, NADPH fluorescence consumption, selenite substrate; Potency, µM (top dose mostly 114 µM), without a hit: top-dose activity change, negative = inhibition, usual class: inhibitors; 390,000 compounds, 1% hits; AID 588453, 2011; further: potency means the concentration at half of the fitted maximal effect; on the % scale 0 is the no-effect control and ±100 the full control effect; nearly all actives have a fitted effect of over 65% in size
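Rat TrxR1 (90 nM in the dispensed reagent) was pre-reduced with 400 uM NADPH for 5 min at room temperature, then incubated with compound for 15 min. After 400 uM selenite was added, NADPH fluorescence (Ex 340/Em 450 nm) was followed for 8 min.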
IDH1 R132H inh = qHTS for Inhibitors of mutant isocitrate dehydrogenase 1 (IDH1): qHTS. Isocitrate dehydrogenase [NADP] cytoplasmic (Homo sapiens), O75874. IDH1-R132H enzyme, NADPH consumption, diaphorase/resazurin fluorescence. Potency, µM (top dose mostly 76.6 µM), for inactives: at the top dose activity change, negative = inhibition, most hits filed as inhibitors. 390,000 compounds, 0.093% hits. AID 602179, 2012; further: potency means the concentration at half of the fitted maximal effect; on the % scale 0 is the no-effect control and ±100 the full control effect; nearly all actives have a fitted effect of over 65% in size
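IDH1-R132H (0.5 ug/mL) preincubated 30 min with compound, then NADPH (0.016 mM) and alpha-KG (2 mM) added; 80 min at RT, pH 7.5. Remaining NADPH coupled via diaphorase/resazurin to fluorescence (540/590 nm); concentration-response curves normalized to no-enzyme control.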
* marks the source's active call; other numbers are inactive results; i = inactive; ? = inconclusive; / = no result shown; [ ] = another dose, or the depositor's remark. Only some compounds are listed: those with a hit (about 2.2% of all), similar ones and a draw of the others. Unless noted, the call rests on the fitted dose curve; in most records, active means well fitted curve in the direction sought with a large enough effect; inconclusive means small, poorly fitted or top-dose-only effect, or another doubt; inactive means no such curve, though single readings can be large; an effect the other way counts as inactive or inconclusive.

SMILES	Giardia kill	IL-2 act	BRCA1 expr act	TrxR1 substrate	TrxR1 inh	IDH1 R132H inh
Cc1cccc(NCCC(=O)c2ccc([N+](=O)[O-])cc2)c1C	-3	-4	0%	0%	4.5µM*	1%
OC(c1ccccc1)c1ncc(-c2ccccc2Cl)[nH]1 (stereo not given)	/	1	10µM*	/	/	/
Cc1ccc2oc3nc(C)c(C(=O)O)cc3c(=O)c2c1	-1	-2	2.8µM*	58%	-26%	3%
CC(C)(C)n1ncc2c(=O)n(Cc3cccc(OC(F)F)c3)cnc21	/	/	/	-4%	15%	/
O=C(COC(=O)c1ccc([N+](=O)[O-])o1)NC1CCS(=O)(=O)C1 (stereo not given)	-1	0	-11%	-7%	3.5µM*	4%
CCc1ccc(C(=O)C[N+]2(C)CCOCC2)cc1	/	/	/	19%	43%	/
Cc1c(F)cccc1Cn1cnc2c(cnn2C(C)(C)C)c1=O	/	/	/	-8%	3%	/
COc1ccccc1N1CCN(C(c2ccccc2)c2nnnn2Cc2ccccc2)CC1 (stereo not given)	-13	/	-22%	1%	8%	/
Cc1ccc(NC(=O)c2cc([N+](=O)[O-])ccc2N2CCOCC2)cc1S(=O)(=O)N1CCOCC1	-22	8	-32%	-15%	-15%	7%
COc1ccc2sc(C)cc(=O)c2c1	/	2	15%	/	/	0%
O=C(COc1ccc(Cl)cc1Cl)c1ccc[nH]1	1	-3	10µM*	-9%	-14%	0%
COCC(=O)Nc1nc2ccc(C)cc2s1	-10	-1	7%	10%[57.1 µM]	9%[57.1 µM]	1%
O=C(NCc1cccs1)c1cc2c(s1)CCCC2	3	4	13µM*	-8%	-15%	11%
O=C1OC(NC(=O)c2ccccc2)C(n2cc(CO)nn2)=C1Cl (stereo not given)	8	-2	3%	9%[57.1 µM]	10µM*	1%
CCCC1(C)C(C#N)(C#N)C1(C#N)C#N	/	/	/	11%[57.1 µM]	?	/
COc1cc(/C=C/[N+](=O)[O-])ccc1OCc1cccc(C(=O)O)c1	2	-1	-86%	-12%	32µM*	10%
COc1ccc(C(=O)Nc2ccc3ccccc3c2)cc1OC	-9	-1	5.6µM*	6%[57.1 µM]	8%[57.1 µM]	4%
O=C(COC(=O)c1cc([N+](=O)[O-])ccc1Cl)NC1CCCC1	2	-3	1%	-8%	?	5%
Cc1nn(CCOc2ccccc2)c(=O)n1-c1cccc(F)c1	5	-2	58%	5%[57.1 µM]	14%[57.1 µM]	6%
COc1ccc(CNC(=O)CCCn2c(=O)c3cccn3c3ccc(F)cc32)cc1OC	/	/	/	-1%	9%	0%
COCCn1c(C)cc(O)c(C(c2ccc(OC)cc2)N2CCN(c3ccccc3)CC2)c1=O (stereo not given)	/	/	/	6%[57.1 µM]	14µM*	-3%
C/C(=N\NC(=O)c1nnn(-c2nonc2N)c1-c1cccs1)c1ccncc1	-14	-1	-20%	2%	35µM*	3%
CC(NC(=O)CCl)c1ccc(Cl)c(Cl)c1 (stereo not given)	-7	-5	-58%	-3%	40µM*	11%
O=C(N/N=C/c1ccc(-c2ccccc2[N+](=O)[O-])o1)c1cncc(Br)c1	-11	-7	-24%	-11%	-3%	-3%
COC(=O)c1ccc2c(c1)C(C)(C)C(/C=C/c1ccc(OC)c(OC)c1OC)=[N+]2C	0	0	-89%	168%	-26%	?
SMILES	Giardia kill	IL-2 act	BRCA1 expr act	TrxR1 substrate	TrxR1 inh	IDH1 R132H inh
O=C1C2C3C=CC(CNS(=O)(=O)c4ccccc4[N+](=O)[O-])(O3)C2C(=O)N1c1ccccc1 (stereo not given)	-19	0	-32%	15%[57.1 µM]	18µM*	-1%
C[C@@H]1[C@H](c2ccccc2)OCCS(=O)(=O)N1Cc1ccccc1F	/	/	/	-6%	12%	/
Cc1cc(NC(=O)c2ccc3[nH]c(C)c(C)c3c2)ccn1	10	-2	25%	-12%	-11%	7%
COc1cccc(NS(=O)(=O)c2ccc3c(c2)C2C=CCC2C(c2ccc(C(=O)O)cc2)N3)c1 (stereo not given)	-4	0	-12%	-10%	40µM*	-8%
Cc1cc2ccccc2n1CCNC(=O)c1ccc(Br)o1	-23	-2	55%	13%[57.1 µM]	10µM*	3%
O=C(COc1ccc2c(-c3ccccc3)cc(=O)oc2c1)NCC1CCC(C(=O)O)CC1 (stereo not given)	-5	-1	22%	-10%	-4%	14%
CCC(=O)c1ccc(OCc2ccc(C#N)cc2)cc1	0	-1	3.5µM*	1%	18%	2%
O=C1[C@@H]2C(c3cccnc3)=NO[C@@H]2C(=O)N1c1ccc2ccccc2c1	-5	-3	-6%	9%[57.1 µM]	16µM*	3%
COc1ccc(C(=O)N2CCCC(c3ccccc3)C2)cc1 (stereo not given)	2	-1	?	11%[57.1 µM]	11%	-6%
COCc1ccc(C(=O)N(C)CC2CCCN(CCc3ccc(OC)cc3)C2)o1 (stereo not given)	-4	-1	13µM*	2%	11%	-7%
CCc1c(C)c2ccc(O)c(CN3CCCC3)c2oc1=O	-12	-1	5%	i	22µM*	9%
CCC(=O)N1CCc2cc(Br)cc(S(=O)(=O)N3CCCC(C(=O)NCc4ccccc4)C3)c21 (stereo not given)	/	/	-12%	1%	3%	-11%
COc1ccc(CNC(=O)C2CCN(c3nc4ccc(C)cc4[nH]3)CC2)cc1	/	/	/	0%[57.1 µM]	7%[57.1 µM]	-1%
CCc1ccc(C(=O)Cc2cc3cccc(OC)c3oc2=O)cc1	-13	-1	11µM*	-2%	16%	-1%
COc1ccccc1N1CCN(C(=O)c2cc3c(=O)n(C)c4ccccc4c3s2)CC1	/	/	/	3%	7%	46%
CC(C)(C)OC(=O)N1CCC(c2c(C(=O)Nc3ccc4c(c3)OCO4)cnn2-c2ccc(F)cc2F)CC1	/	/	/	-6%	11%	7%
